Reference: PMC4336329 (PLoS ONE, 2015)
Screen size: about 310,000 compounds; about 14,000 (4.5%) showed an effect of 50% or more. Effects have a minus sign here. This excerpt belongs to a sample that is enriched for strong results.

biological target: human ether-à-go-go-related gene (hERG) potassium channel (human, UniProt Q12809); assay: primary screen, population patch clamp on CHO cells stably expressing hERG; higher = less effect of the substance
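Further: peak tail current of the secondary pulse compared with the same well before compound.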

Chain of human ether-à-go-go-related gene (hERG) potassium channel (Q12809 whole entry, looked up): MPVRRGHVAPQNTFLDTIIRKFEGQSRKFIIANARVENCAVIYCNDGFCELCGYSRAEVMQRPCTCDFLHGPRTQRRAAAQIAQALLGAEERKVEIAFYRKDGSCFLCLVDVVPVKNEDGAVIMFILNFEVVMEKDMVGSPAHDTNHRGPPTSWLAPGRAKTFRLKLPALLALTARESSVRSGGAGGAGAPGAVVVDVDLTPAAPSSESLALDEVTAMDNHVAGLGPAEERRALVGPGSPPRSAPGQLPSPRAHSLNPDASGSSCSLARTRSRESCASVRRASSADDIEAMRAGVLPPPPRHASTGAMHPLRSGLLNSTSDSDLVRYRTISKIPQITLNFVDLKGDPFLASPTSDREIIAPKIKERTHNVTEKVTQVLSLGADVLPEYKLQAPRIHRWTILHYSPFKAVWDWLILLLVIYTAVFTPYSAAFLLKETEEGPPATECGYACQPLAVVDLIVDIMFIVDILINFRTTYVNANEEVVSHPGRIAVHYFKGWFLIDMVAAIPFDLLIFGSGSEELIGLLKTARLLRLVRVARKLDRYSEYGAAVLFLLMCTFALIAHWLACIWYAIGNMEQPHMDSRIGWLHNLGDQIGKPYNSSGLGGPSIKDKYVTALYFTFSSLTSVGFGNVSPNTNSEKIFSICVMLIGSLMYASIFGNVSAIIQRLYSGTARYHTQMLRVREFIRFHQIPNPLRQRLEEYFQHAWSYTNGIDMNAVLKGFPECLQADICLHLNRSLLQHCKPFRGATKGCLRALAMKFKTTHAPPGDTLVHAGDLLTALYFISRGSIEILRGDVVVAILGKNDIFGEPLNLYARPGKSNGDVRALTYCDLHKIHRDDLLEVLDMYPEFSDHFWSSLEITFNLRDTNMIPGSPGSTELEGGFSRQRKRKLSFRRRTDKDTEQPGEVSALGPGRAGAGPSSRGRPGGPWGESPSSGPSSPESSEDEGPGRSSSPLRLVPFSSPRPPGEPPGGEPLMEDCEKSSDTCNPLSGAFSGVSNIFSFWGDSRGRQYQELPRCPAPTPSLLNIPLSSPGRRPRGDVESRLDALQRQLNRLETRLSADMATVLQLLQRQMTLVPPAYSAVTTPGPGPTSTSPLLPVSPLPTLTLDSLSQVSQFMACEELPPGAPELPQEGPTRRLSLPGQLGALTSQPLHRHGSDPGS

SMILES | hERG current change (%, negative = inhibition) at 10uM [%]
O=C(COc1cc(Cl)c(Cl)cc1Cl)N1CCN(c2ccccn2)CC1 | 16
CCCOc1ccc(C2c3c(oc4cc(C)c(C)cc4c3=O)C(=O)N2CCCN(C)C)cc1OCC (stereo not shown) | 7.65
COc1ccccc1OCC(=O)N/N=C1/C=C(C)CC1 | -3.82
CCOC(=O)C1CCCN(C(=O)c2cc3c(-c4cccc(OC)c4)nn(C)c3s2)C1 (stereo not shown) | -60.7
CCCC(C(=O)O)n1c(O)c(C=C2N=c3ccccc3=N2)sc1=S (stereo not shown) | 6.16
CCOc1ccc(S(=O)(=O)Nc2ccc3c(c2)OCO3)cc1 | -14.9
CCOC(=O)c1c(NC(=O)COC(=O)Cn2cnc3ccccc32)sc2c1CCC(C)C2 (stereo not shown) | -3.78
N#CCC(=O)Nc1ccc(C(=O)OCC(=O)C23CC4CC(CC(C4)C2)C3)cc1 | 12.7
S=C(c1ccc(Br)cc1)N1CCN(Cc2ccccc2)CC1 | -36.3
CCOc1ccc(Cl)cc1CNCCCSc1nc(C)cc(C)n1.Cl | -59.6
Cc1ccc(C(=O)N2CCN(Cc3ccc4c(c3)OCO4)CC2)cc1C | -14.4
COc1ccc(-c2cc(C(=O)N/N=C(\C)c3cccnc3)c3ccccc3n2)c(OC)c1 | 1.6
COc1ccc(Cn2c(=O)[nH]c3cc(C(=O)NC4CCCC4)ccc3c2=O)cc1 | 15.1
Clc1ccc2c(c1)C(c1ccccc1Cl)=NCc1nnc(Br)n1-2.c1ccccc1 | -6.61
CC1CCCCN1C(=O)C1CCN(S(=O)(=O)c2ccc(-n3cnnn3)cc2)CC1 (stereo not shown) | -61.5
O=C(O)CC1Sc2nnc(COc3ccc(Cl)cc3)n2N=C1c1ccccc1 (stereo not shown) | 21.2
Cc1nn(C(C)c2n[nH]c(=S)n2-c2ccc(F)cc2)c(C)c1[N+](=O)[O-] (stereo not shown) | 13.3
COc1ccc(N2CCN(CC(=O)NC(C)c3ccccc3)CC2)cc1 (stereo not shown) | 20.6
CC(C)CN1CCN(Cc2ccc(Oc3ncccn3)cc2)CC1CCO (stereo not shown) | -28.5
CC1CCCC(NC(=O)COC(=O)c2ccc(N(C)C)cc2)C1C (stereo not shown) | -1.77
Cc1ccc(S(=O)(=O)N2CCN(Cc3cc(=O)n4ccccc4n3)CC2)cc1C | -40.5
CSc1ccc(CN2CCN(CC=C(C)C)C(CCO)C2)cc1 (stereo not shown) | -46.2

SMILES | hERG current change (%, negative = inhibition) at 10uM [%]
CCOC(=O)c1cn(CC(=O)Nc2ccc(OC)cc2OC)nn1 | 9.07
CCN(C(=O)CSc1nnnn1-c1ccccc1OC)C1CCS(=O)(=O)C1 (stereo not shown) | 21.2
Cc1ccc(C)n1-c1ccc(C(=O)NC2CCN(Cc3ccccc3)CC2)cc1 | -65.5
O=C(CN1C(=O)S/C(=C\c2ccc(C(=O)O)cc2)C1=O)Nc1ccccc1 | 19
COc1ccc(NC(=O)c2ccc(S(=O)(=O)N3CCCC3)cc2)cc1OC | -158
Cc1cccc(N2CCN(C(=O)C3CC(=O)N(C4CCCC4)C3)CC2)c1C (stereo not shown) | -57.9
CCOC(=O)c1oc2ccccc2c1CN1CCCCC1.Cl | -55
O=C(CSc1nc2[nH]ncc2c(=O)[nH]1)Nc1ccc(Cl)c(Cl)c1 | 6.06
Cc1ccc(-n2cccn2)c(CN2CCCC(C(=O)c3sccc3C)C2)c1 (stereo not shown) | -85.4
OCCN1CCN(Cc2cc(Br)cc(Br)c2O)CC1 | -60.8
CC1=C(C)NC(=S)SC1 | 13.9
COc1ccc(C(CNC(=O)c2cccc(S(=O)(=O)Nc3ccccc3OC)c2)N2CCOCC2)cc1 (stereo not shown) | -46.1
CC(=O)c1cccc(Nc2cc(C)nc3c(C)cc(C)cc23)c1.Cl | -56.1
COc1ccc(C/C(N)=N/OC(=O)c2cccc([N+](=O)[O-])c2)cc1 | -44.2
CCc1cc2c(=O)c(-c3nc(C)cs3)c(CCCC(=O)O)oc2cc1O | 29.7
COc1ccc(NC(=O)CN(C)CCOc2ccc(Cl)cc2)cc1OC.O=C(O)C(=O)O | -17.4
CC(=O)N1CCN(c2ccc(NC(=O)c3cccc(OCc4ccccc4)c3)cc2)CC1 | 7.06
O=C(CSc1nnc(CNC(=O)c2ccccc2F)o1)NCc1ccccc1 | -7.93
N#CCc1c(C#N)c(N)nc(N2CCN(C=O)CC2)c1C#N | -10.8
O=C(NCCCc1nc2ccccc2[nH]1)c1cccs1 | -5.12
CCOC(=O)c1c(CSc2ccccc2)oc2ccc(O)cc12 | 3.91
CN1C[C@@H]2C(c3ccc(C(F)(F)F)cc3)C3(c4cccnc4)CC2(C3)[C@H]1c1ccccc1 (stereo partly shown) | -60

SMILES | hERG current change (%, negative = inhibition) at 10uM [%]
Cc1ncc(C(=O)O)c(C(=O)O)c1N | 13.4
c1ccc2c(c1)OCCOCCOCCOCCOCCOc1ccccc1OCCOCCOCCO2 | -59.2
O=C(CN1C(=O)NC2(CCCC2)C1=O)N1CCN(S(=O)(=O)c2cccc(F)c2)CC1 | 22.2
COC(=O)c1ccc(NC(=O)CN2CCCC2)cc1 | 5.33
COc1ccccc1C(=O)Nc1c(C(=O)N(CCN(C)C)Cc2ccco2)oc2ccccc12 | -82.7
CN(c1ccccc1)S(=O)(=O)c1ccc(Cl)c(C(=O)NCc2ccccc2CN2CCCC2)c1 | -65.9
O=C(Nc1ccc(Cl)cn1)c1ccccc1F | -1.25
CC1CCN(S(=O)(=O)c2ccc3c(c2)N(CC(=O)NCCCN2CCCCC2)C(=O)CS3)CC1 | -10.6
CC(C)(C)OC(=O)COc1cc(F)ccc1[N+](=O)[O-] | -3.54
CCc1ccc(NC(=O)CN2CCC(C(=O)c3ccc(OC)cc3)CC2)cc1 | -62.8
c1ccc2c(-c3nnc(SCc4cn5ccccc5n4)o3)c[nH]c2c1 | -4.5
CC(C)=CC(=O)O[C@H]1[C@@H]2[C@H](C)C(=O)O[C@@H]2C[C@@H](C)[C@@H]2[C@@H](O)CC(=O)[C@]21C | 22.4
Cc1cc(C)n(-c2ncc(-c3ccccc3)nn2)n1 | -36.4
N#Cc1cccc(NC(=O)Cc2ccccc2)c1 | 13.6
Cl.O=C(NCC(c1cccs1)N1CCOCC1)c1ccc(Cl)s1 (stereo not shown) | -21.6
Cc1ccc(SCC(=O)Nc2ccc(N3CCN(C)CC3)c(F)c2)cc1 | -64.4
O=C1S/C(=C\c2ccccn2)C(=O)N1Cc1ccccc1F | 9.45
CC(C)N(C(=O)N1CCC(c2nc(-c3ccncc3)no2)CC1)C(C)C | -15.3
c1ccc2c(c1)OCCOCCOCCO2 | 10
COCCN(C(=O)COC(=O)CCc1ccc(OC)cc1)c1c(N)n(Cc2ccccc2)c(=O)[nH]c1=O | 27.6
CC(=O)Nc1ccc(Nc2cc(C)c3ccccc3n2)cc1 | -27.4
COc1ccc(C2=NC(C)(C)Cc3cc(OC)c(OC)cc32)cc1 | -44

SMILES | hERG current change (%, negative = inhibition) at 10uM [%]
Cc1ccc(SCc2nc(N)nc(Nc3ccccc3C)n2)cc1C | 1.31
Cc1cc(Nc2ccc(O)cc2)n2c(nc3ccccc32)c1C#N | 16.6
Cc1ccc(SC(C)c2nc(-c3ccncc3)no2)cc1 (stereo not shown) | -24.3
CCc1cccc(NC(=O)COc2ccccc2)c1 | -8.01
CC(=O)Nc1ccc(NC(=O)c2cc(=O)c3ccc(C)cc3o2)cc1 | 17.4
O=C(Nc1ccc(CN2CCCCC2)cc1)c1c(F)c(F)c(F)c(F)c1F | -56.5
CCOc1ccc(N2CCc3c(C)nc(SC)nc32)cc1 | -2.26
COc1ccc(C(=O)N2CCN(c3ccccc3Cl)CC2)cc1S(=O)(=O)NC1CC1 | -32.7
COc1ccc(NC(C)=O)cc1S(=O)(=O)N1CCN(Cc2cccs2)CC1 | -3.53
Cc1cccc(C)c1NC(=O)CSc1ccc([N+](=O)[O-])cn1 | -12.3
CCCN(CC1CC1)C(=O)COc1ccccc1C(=O)NCc1ccccc1 | -56
Cc1noc(C)c1S(=O)(=O)N1CCN(c2ccc(Cl)cc2)CC1 | -6.26
Cn1c(=O)[nH]c(=O)c2c1nc(N1CCCCC1)n2CCSc1nc2ccccc2o1 | 11.1
CCn1c(SCC(=O)N2CCN(c3cccc(Cl)c3)CC2)nc2ccccc2c1=O | -39.1
CCOC(=O)C(Cc1ccccc1)NC(=O)CCCC(=O)c1ccccc1 (stereo not shown) | 0.911
CN(C)S(=O)(=O)c1ccc2c(c1)Cc1cc(S(=O)(=O)N(C)C)ccc1-2 | 20.1
CCOCCCN=Cc1c(O)n(Cc2ccccc2)c(=O)[nH]c1=O | -4.85
O=C(Nc1cccnc1)/C(N=Nc1ccc(Cl)c(C(F)(F)F)c1)=C(\O)c1ccccc1 | 29.3
O=C(c1ccc(Cl)cc1)C1CCCN(Cc2cccc3ncccc23)C1 (stereo not shown) | -52.1
CCOC(=O)c1ccc(Nc2cc(C)nc3ncnn23)cc1 | -15.1
CCN(CC)C(=O)CN(C#N)c1nc(C)cc(C)n1 | 19.4
CC1CCN(S(=O)(=O)c2ccc3c(c2)N(CC(=O)NCCCN2C(C)CCCC2C)C(=O)CO3)CC1 (stereo not shown) | 17.3
